In publication PMC7862700, “An all-to-all approach to the identification of sequence-specific readers for epigenetic DNA modifications on cytosine”:

Experiments:
Experiment in all cases: DAPPL (digital affinity profiling via proximity ligation, sequencing); 10 mM Tris-HCl pH 7.5, 50 mM NaCl, 1 mM DTT, 4% glycerol, room temperature, 30 min; GST-TFs on glutathione beads, 16-mer random dsDNA library, 0.1% formaldehyde crosslink after washing; high values mean tight binding
Conditions in all cases: protein: recombinant; tags: N-terminal GST; dsDNA, one strand shown
FLI1 = molecular target: T1, FLI1 (Homo sapiens, UniProt Q01543 1-452)
T1 sequence: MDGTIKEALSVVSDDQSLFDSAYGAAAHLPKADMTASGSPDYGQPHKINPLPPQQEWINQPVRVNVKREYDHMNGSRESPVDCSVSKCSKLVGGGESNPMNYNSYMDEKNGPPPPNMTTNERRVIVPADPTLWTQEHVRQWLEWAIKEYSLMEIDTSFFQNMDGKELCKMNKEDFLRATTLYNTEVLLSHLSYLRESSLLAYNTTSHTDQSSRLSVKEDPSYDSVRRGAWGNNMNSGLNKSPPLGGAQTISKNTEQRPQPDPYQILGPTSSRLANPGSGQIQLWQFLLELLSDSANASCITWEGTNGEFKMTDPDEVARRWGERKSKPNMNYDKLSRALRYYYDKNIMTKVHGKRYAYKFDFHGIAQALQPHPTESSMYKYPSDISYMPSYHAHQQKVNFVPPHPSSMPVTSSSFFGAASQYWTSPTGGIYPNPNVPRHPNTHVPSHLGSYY
In short: (§1)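 Human transcription factors fused to GST were expressed in yeast, captured on glutathione beads, given DNA barcodes and pooled with a GST-only negative control. Pools were incubated with 200 nmole of a 16-mer random double-stranded DNA library in Tris/NaCl/DTT/glycerol buffer at room temperature for 30 min. They were then washed, crosslinked with 0.1% formaldehyde, proximity-ligated (BsaI/T4 ligase, 1 h, 37 °C), PCR-amplified and sequenced on an Illumina NextSeq500. Binding signal is each 6-mer's read frequency for a factor divided by its frequency for the GST control.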

ELK1 = molecular target: T2, ELK1 (Homo sapiens, UniProt P19419 1-428)
T2 sequence: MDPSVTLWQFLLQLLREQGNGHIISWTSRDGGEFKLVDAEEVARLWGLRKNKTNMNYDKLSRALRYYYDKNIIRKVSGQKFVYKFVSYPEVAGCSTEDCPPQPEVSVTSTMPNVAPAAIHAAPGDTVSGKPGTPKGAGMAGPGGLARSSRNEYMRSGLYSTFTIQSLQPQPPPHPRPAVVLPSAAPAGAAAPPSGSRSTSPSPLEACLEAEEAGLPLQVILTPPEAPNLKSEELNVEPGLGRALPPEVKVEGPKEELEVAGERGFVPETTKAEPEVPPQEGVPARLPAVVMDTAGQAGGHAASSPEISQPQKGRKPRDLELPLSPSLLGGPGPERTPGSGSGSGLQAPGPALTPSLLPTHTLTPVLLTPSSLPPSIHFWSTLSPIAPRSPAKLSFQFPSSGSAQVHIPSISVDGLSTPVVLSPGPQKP
In short: as §1

GABPA = molecular target: T3, GABPA (Homo sapiens, UniProt Q06546 1-454)
T3 sequence: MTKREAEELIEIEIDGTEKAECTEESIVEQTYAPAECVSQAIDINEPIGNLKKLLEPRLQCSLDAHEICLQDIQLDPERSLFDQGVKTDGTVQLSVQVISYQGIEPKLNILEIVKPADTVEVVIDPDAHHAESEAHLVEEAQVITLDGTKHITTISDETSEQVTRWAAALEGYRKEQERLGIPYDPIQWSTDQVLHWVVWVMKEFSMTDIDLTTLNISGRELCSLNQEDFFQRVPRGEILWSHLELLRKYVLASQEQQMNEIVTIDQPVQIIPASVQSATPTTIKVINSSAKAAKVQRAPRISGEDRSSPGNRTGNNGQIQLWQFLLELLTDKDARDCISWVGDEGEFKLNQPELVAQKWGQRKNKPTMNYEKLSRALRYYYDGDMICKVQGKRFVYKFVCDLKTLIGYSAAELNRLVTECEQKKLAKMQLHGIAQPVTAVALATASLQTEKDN
In short: as §1

ERG = molecular target: T4, ERG (Homo sapiens, UniProt P11308 1-479)
T4 sequence: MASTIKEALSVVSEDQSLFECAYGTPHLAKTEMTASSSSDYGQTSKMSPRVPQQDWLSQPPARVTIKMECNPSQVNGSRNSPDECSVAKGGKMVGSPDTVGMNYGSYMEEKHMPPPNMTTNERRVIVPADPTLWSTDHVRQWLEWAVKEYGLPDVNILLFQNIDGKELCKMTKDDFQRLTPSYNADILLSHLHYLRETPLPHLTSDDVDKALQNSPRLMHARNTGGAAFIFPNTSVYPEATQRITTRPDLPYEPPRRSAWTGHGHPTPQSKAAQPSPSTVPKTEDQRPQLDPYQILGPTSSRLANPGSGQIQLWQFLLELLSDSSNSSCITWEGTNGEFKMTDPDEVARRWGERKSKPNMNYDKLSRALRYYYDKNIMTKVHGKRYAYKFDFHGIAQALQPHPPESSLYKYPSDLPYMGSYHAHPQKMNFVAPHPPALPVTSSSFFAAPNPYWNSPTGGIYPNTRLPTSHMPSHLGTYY
In short: as §1

ELF1 = ELF1 (Homo sapiens, UniProt P32519 1-619)
In short: as §1

SPIC = molecular target: T5, SPIC (Homo sapiens, UniProt Q8N5J4 1-248)
T5 sequence: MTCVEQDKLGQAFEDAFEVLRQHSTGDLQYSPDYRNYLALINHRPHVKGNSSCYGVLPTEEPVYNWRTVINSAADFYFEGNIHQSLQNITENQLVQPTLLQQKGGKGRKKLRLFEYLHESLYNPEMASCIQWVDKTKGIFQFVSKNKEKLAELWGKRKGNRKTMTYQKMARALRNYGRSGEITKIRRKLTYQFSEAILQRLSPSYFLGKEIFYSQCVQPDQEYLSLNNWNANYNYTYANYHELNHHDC
In short: as §1

ELF4 = ELF4 (Homo sapiens, UniProt Q99607 1-663)
In short: as §1

ELK4 = molecular target: T6, ELK4 (Homo sapiens, UniProt P28324-2 1-405)
T6 sequence: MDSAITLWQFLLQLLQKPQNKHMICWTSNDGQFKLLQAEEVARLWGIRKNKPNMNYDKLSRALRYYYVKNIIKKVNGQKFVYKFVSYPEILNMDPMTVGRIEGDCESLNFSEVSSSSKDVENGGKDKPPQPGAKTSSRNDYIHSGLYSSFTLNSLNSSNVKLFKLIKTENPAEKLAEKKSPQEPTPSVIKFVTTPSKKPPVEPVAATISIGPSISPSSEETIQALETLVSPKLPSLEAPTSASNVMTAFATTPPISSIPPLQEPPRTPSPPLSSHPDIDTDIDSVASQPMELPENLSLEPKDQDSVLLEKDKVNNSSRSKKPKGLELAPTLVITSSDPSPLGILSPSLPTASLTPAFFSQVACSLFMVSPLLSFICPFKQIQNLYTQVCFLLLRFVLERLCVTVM
In short: as §1

ETS2 = molecular target: T7, ETS2 (Homo sapiens, UniProt P15036 1-469)
T7 sequence: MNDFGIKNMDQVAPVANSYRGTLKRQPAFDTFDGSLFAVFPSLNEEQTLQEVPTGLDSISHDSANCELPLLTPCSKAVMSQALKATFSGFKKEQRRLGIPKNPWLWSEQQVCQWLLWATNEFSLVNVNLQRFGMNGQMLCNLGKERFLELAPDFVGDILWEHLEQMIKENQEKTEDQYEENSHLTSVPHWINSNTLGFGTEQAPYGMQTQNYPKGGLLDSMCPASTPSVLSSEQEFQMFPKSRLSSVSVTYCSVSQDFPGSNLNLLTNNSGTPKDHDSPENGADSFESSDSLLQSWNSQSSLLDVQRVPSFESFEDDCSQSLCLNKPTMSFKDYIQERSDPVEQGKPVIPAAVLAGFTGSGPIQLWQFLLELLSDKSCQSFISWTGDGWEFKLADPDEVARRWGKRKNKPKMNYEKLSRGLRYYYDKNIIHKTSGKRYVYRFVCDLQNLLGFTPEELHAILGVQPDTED
In short: as §1

ETV7 = molecular target: T8, ETV7 (Homo sapiens, UniProt Q9Y603 1-341)
T8 sequence: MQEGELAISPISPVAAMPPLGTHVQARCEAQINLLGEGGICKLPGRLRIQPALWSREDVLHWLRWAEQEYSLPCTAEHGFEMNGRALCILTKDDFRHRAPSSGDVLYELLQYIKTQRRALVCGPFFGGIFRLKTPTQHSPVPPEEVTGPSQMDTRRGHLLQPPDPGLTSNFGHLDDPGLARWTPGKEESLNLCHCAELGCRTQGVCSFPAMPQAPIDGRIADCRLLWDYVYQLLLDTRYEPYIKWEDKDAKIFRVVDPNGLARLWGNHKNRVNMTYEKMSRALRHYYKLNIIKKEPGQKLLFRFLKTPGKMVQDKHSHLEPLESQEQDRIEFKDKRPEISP
In short: as §1

ETV3 = molecular target: T9, ETV3 (Homo sapiens, UniProt P41162-2 1-143)
T9 sequence: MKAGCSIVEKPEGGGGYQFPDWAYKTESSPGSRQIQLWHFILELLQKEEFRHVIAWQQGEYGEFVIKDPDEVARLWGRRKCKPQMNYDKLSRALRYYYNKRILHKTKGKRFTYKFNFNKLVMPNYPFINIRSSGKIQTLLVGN
In short: as §1

SPIB = SPIB (Homo sapiens, UniProt Q01892 1-262)
In short: as §1

ETV1 = ETV1 (Homo sapiens, UniProt P50549 1-477)
In short: as §1

ETV3L = molecular target: T10, ETV3L (Homo sapiens, UniProt Q6ZN32 1-361)
T10 sequence: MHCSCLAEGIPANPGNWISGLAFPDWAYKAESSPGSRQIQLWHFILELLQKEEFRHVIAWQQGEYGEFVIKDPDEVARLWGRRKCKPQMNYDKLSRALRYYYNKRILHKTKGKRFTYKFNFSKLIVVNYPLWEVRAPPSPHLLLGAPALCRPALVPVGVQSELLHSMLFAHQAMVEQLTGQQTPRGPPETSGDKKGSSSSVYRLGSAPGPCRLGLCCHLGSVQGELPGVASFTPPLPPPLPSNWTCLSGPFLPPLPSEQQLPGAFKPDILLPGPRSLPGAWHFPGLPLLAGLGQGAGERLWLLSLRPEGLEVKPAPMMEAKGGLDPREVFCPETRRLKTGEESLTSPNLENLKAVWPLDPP
In short: as §1

Sequence of ELF4 (Q99607 whole entry): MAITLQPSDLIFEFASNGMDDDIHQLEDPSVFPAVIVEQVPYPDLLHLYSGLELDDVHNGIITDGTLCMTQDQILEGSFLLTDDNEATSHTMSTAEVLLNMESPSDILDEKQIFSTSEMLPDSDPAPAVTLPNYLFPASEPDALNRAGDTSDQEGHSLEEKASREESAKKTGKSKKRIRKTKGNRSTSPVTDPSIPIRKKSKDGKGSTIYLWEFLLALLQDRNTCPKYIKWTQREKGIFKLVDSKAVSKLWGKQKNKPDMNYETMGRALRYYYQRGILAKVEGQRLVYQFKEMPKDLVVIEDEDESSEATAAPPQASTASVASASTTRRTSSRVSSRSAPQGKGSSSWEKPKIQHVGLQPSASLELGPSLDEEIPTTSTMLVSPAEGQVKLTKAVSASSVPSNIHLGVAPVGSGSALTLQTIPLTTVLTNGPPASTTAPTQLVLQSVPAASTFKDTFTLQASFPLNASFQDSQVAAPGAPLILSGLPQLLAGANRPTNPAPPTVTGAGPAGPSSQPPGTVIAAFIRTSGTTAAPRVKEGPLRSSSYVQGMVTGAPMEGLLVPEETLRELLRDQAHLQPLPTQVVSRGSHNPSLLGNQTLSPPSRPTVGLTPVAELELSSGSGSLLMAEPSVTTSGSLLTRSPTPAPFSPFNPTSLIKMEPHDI
Sequence of SPIB (Q01892 whole entry): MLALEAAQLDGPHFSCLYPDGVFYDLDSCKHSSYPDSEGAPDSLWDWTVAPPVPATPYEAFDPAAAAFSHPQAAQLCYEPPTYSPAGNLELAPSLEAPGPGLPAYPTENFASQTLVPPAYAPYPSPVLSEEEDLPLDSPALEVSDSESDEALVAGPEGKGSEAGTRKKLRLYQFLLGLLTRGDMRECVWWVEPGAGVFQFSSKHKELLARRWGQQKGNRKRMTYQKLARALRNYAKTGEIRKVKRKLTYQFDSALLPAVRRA
Sequence of ELF1 (P32519 whole entry): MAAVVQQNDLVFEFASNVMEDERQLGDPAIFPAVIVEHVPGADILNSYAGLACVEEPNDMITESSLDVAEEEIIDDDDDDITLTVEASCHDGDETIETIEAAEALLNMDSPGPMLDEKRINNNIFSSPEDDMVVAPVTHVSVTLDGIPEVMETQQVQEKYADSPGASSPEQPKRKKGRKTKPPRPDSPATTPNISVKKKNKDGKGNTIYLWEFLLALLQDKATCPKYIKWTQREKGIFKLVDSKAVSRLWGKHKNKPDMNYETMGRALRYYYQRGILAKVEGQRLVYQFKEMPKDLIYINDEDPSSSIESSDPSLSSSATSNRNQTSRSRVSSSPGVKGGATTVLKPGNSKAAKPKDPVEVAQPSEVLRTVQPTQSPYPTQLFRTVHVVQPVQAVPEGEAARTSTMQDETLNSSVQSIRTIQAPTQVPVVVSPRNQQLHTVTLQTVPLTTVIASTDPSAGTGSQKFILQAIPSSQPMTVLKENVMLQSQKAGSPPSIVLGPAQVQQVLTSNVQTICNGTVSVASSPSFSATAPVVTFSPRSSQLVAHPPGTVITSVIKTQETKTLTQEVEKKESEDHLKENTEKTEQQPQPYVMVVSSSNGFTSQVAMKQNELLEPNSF
Sequence of ETV1 (P50549 whole entry): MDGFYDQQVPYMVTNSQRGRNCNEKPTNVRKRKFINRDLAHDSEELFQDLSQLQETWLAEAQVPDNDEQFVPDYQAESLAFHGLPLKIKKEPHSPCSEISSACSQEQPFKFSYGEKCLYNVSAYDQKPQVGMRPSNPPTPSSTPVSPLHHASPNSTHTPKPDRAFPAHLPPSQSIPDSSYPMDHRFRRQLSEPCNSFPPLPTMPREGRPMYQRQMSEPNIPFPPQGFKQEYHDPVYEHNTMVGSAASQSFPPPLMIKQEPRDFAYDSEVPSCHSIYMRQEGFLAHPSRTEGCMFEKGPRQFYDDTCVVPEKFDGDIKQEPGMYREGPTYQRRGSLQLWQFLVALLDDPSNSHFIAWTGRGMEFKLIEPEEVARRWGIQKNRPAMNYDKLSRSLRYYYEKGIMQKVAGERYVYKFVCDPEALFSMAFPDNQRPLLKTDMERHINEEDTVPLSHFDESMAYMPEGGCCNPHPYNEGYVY

Sequence	binding signal (FLI1)	binding signal (ELK1)	binding signal (GABPA)	binding signal (ERG)	binding signal (ELF1)	binding signal (SPIC)	binding signal (ELF4)	binding signal (ELK4)	binding signal (ETS2)	binding signal (ETV7)	binding signal (ETV3)	binding signal (SPIB)	binding signal (ETV1)	binding signal (ETV3L)
TAAGCA	1.08 fold enrichment (6-mer frequency, TF over GST control)	1.02 fold enrichment (6-mer frequency, TF over GST control)	1.08 fold enrichment (6-mer frequency, TF over GST control)	1.01 fold enrichment (6-mer frequency, TF over GST control)	1.07 fold enrichment (6-mer frequency, TF over GST control)	1.08 fold enrichment (6-mer frequency, TF over GST control)	1.03 fold enrichment (6-mer frequency, TF over GST control)	1.09 fold enrichment (6-mer frequency, TF over GST control)	1.07 fold enrichment (6-mer frequency, TF over GST control)	1.02 fold enrichment (6-mer frequency, TF over GST control)	1 fold enrichment (6-mer frequency, TF over GST control)	–	–	–
GGATCT	1.08 fold enrichment (6-mer frequency, TF over GST control)	1.07 fold enrichment (6-mer frequency, TF over GST control)	1.02 fold enrichment (6-mer frequency, TF over GST control)	1.01 fold enrichment (6-mer frequency, TF over GST control)	–	1.01 fold enrichment (6-mer frequency, TF over GST control)	1.02 fold enrichment (6-mer frequency, TF over GST control)	–	1 fold enrichment (6-mer frequency, TF over GST control)	1.07 fold enrichment (6-mer frequency, TF over GST control)	1.08 fold enrichment (6-mer frequency, TF over GST control)	1.02 fold enrichment (6-mer frequency, TF over GST control)	1.03 fold enrichment (6-mer frequency, TF over GST control)	1.06 fold enrichment (6-mer frequency, TF over GST control)
